The values that follow come from PubChem BioAssay (NCATS).

Results filed as inconclusive are left out. Active and inactive are the calls of the source. Unless noted, the call rests on the fitted dose curve; in most records, active means well fitted curve in either direction with a large enough effect (not every such curve was filed as active); inconclusive means small, poorly fitted or top-dose-only effect, or another doubt; inactive means flat fitted curve, though single readings scatter.

Assay [1] concerns the target Lysosomal acid glucosylceramidase (Homo sapiens) (UniProt P04062). Kind of assay: Glucocerebrosidase-p2 (AID 348; in the data active means potency below about 10 µM; further: potency means the concentration at half of the fitted maximal effect). The following applies: purified GBA, blue fluorogenic substrate, 40 min. Put shortly:
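Normal human glucocerebrosidase (0.2 nM) with blue fluorogenic substrate (80 uM final) in citrate/phosphate pH 5.9 with 10mM sodium taurocholate, 0.01% tween-20; 40 min RT, NaOH/glycine stop; fluorescence Ex 365/Em 440; AC50 from a titration from 0.6 nM upwards.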

The nature of assay [2]: AP1 Signaling Pathway (AID 357).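 Further: ME-180 reporter cells stimulated with EGF at its EC50 level; on the % scale 0 is the no-effect control and ±100 the full control effect.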 Particulars: ME-180 AP-1-bla reporter, EGF-induced, beta-lactamase ratio, 5 h; at 7.69 µM (top of the series) unless noted. Put shortly:
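In this screen, ME-180 cells in Opti-MEM with 0.5% dialyzed FBS received EC50 EGF and compound titrations for 5 h. AP-1 reporter beta-lactamase was detected via CCF4 ratio, giving AC50 for positive and negative modulators.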

Assay [3] can be described thus: NFAT Signaling Pathway (AID 444).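 Further: carbachol stimulus at about its EC50 of 1 µM final; on the % scale 0 is the no-effect control and ±100 the full control effect.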 Particulars: Jurkat NFAT-bla M1, carbachol, beta-lactamase ratio, 5 h; at 7.69 µM (top of the series) unless noted. An outline of the steps:
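Jurkat cells with NFAT-driven β-lactamase reporter and co-expressed M1 receptor, stimulated with carbachol (final 1 uM, ~EC50), compound titration, 5 h at 37 °C. CCF4 loaded 1 h at RT; 460/530 nm ratio gave %activity and AC50.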

A short description of assay [4]: Stat Signaling Pathway (AID 446).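 Further: ME-180 cervical cancer cells given 40 pM IL-6 alongside compound; SIE-controlled beta-lactamase reporter measured as 460/530 nm FRET emission ratio; on the % scale 0 is the no-effect control and ±100 the full control effect.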 Particulars: ME-180 (cervical carcinoma) SIE beta-lactamase reporter, IL-6 stimulated, 5 h; at 7.69 µM (top of the series) unless noted. An outline of the steps:
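Compound effects on IL-6-induced STAT reporter activity were measured in ME-180 cells. After overnight culture, cells were co-treated with 40 pM IL-6 for 5 hrs before beta-lactamase substrate loading at room temperature.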

Assay [5] deals with Glucocorticoid receptor (Homo sapiens) (UniProt P04150). Kind of assay: GR-EFC Redistribution (AID 451; calls by dose curve; further: potency means the concentration at half of the fitted maximal effect). The following applies: CHO-K1 GR-EFC translocation, beta-gal luminescence, 2 h. Put shortly: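 CHO-K1 cells expressing nuclear EA and GR-ED fragments of b-gal; compounds titrated up to 46 uM final, 2 h at 37 C. GR nuclear translocation read as complemented b-gal luminescence after 1 h RT detection.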

Assay [6] addresses Mitogen-activated protein kinase 10 (Mus musculus) (UniProt Q61831). In words: JNK3 AlphaScreen Assay (AID 530).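 Further: kinase came from lysate of stimulated human HepG2 cells; signal reports phosphorylation of biotinylated GST-cJun 1-79 at Ser73 with 10 µM ATP; on the % scale 0 is the no-effect control and ±100 the full control effect.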 Particulars: JNK3 lysate, c-Jun phosphorylation; series mostly up to 57.1 µM. An outline of the steps: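 HepG2 lysate (IL-1b/TNFa pre-activated) + biotin-GST-cJun 1-79 + anti-pSer73 cJun; cpd titration, 15 min RT; ATP 10 uM start; Tris pH 7.6, MgCl2, DTT, vanadate; beads in EDTA buffer; AlphaScreen.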

Assay [7] addresses 3',5'-cyclic-AMP phosphodiesterase 4B (Homo sapiens) (UniProt Q07343). In words: qHTS Assay for Inhibitors of PDE-IV (AID 607; active means well fitted activation curve with a large enough effect in the main read-out, with a control signal flat, not every such curve was filed as active; further: % of control where 0% means no effect). Particulars: HEK293 ACTOne CNG channel cells, membrane potential fluorescence; series mostly up to 22.9 µM. An outline of the steps:
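ACTOne HEK293 cells carry a modified cAMP-gated CNG channel and express endogenous PDE4; plated 1000 cells/well, compounds up to 22.9 uM final. Membrane-potential dye fluorescence (ex 535/em 590) was read; parental cells received 10 uM forskolin + 100 uM RO 20-1724.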

Assay [8] deals with Cytochrome P450 3A4 (Homo sapiens) (UniProt P08684). Kind of assay: qHTS Assay for Activators of Cytochrome P450 3A4 (AID 885; active means well fitted curve in the direction sought with a large enough effect; an effect the other way counts as inactive or inconclusive; further: nearly all actives have a fitted effect of over 65% in size). Particulars: recombinant CYP3A4, Luciferin-PPXE luminescence, 60 min; series mostly up to 57.1 µM. Put shortly: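 CYP3A4 activity: Luciferin-PPXE O-dealkylation, 25uM substrate, 200mM KPO4, RT throughout. Read-out is luciferase luminescence; higher values reflect activation.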
(In qHTS, concentration-response curves come from the screen itself.)

Assay [9] is described as follows: qHTS Assay for Lipid Storage Modulators (AID 1519; calls by dose curve). Particulars: Drosophila S3 cells, BODIPY lipid droplet/cell ratio, laser cytometry, cells loaded with oleic acid; for activity change, negative = inhibition: at 57.5 µM (top of the series). Put shortly: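 Cells seeded at 5,000 per well were treated with compounds over a concentration series and loaded with oleic acid (400 uM, as added). Lipid droplet fluorescence (488 nm excitation, 500-530 nm channel) was read by laser-scanning cytometry and normalized to 20 uM Triacsin C.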

A short description of assay [10]: Primary qHTS for small molecule stabilizers of the endoplasmic reticulum resident proteome: Secreted ER Calcium Modulated Protein (SERCaMP) assay (AID 1508630; active means well fitted curve in the direction sought with a large enough effect; an effect the other way counts as inactive or inconclusive; further: on the % scale 0 is the no-effect control and ±100 the full control effect). The following applies: SH-SY5Y GLuc-SERCaMP (Gaussia luciferase released on ER calcium loss) secretion, thapsigargin, luminescence; series mostly up to 38.4 µM. Put shortly:
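The SH-SY5Y reporter protocol was run at 3 concentrations up to 38.3 uM (primary) or 11 concentrations (follow-up): 16 h compound, 100 nM thapsigargin for 4 h, then extracellular luciferase luminescence.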

Assay [11] has as its target Glucocorticoid receptor (Homo sapiens) (UniProt P04150). Kind of assay: GR-GFP Redistribution (AID 450;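 active means compounds whose dose series gives a full or clear partial fitted curve of increased nuclear translocation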; further: potency means the concentration at half of the fitted maximal effect). Particulars: U2OS GR-GFP nuclear translocation, laser cytometry, 2 h.
For assay [12], the target named is Ubiquitin carboxyl-terminal hydrolase 1 (Homo sapiens) (UniProt O94782). In words: Inhibitors of USP1/UAF1: Pilot qHTS (AID 504865; active means well fitted curve in the direction sought with a large enough effect; an effect the other way counts as inactive or inconclusive;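 further: rhodamine fluorescence freed from ubiquitin-rhodamine substrate followed over time; top concentration of the series differs between compounds; on the % scale 0 is the no-effect control and ±100 the full control effect; nearly all actives have a fitted effect of over 35% in size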). Particulars: purified USP1/UAF1, Ub-rhodamine cleavage fluorescence; series mostly up to 54.9 µM. Put shortly: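 Kinetic fluorescence assay: 1nM USP1/UAF1, 15 min compound preincubation, then 150nM Ub-Rho; 480/540 nm.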
The target of assay [13] is Cytochrome P450 2C19 (Homo sapiens) (UniProt P33261). Kind of assay: qHTS Assay for Inhibitors and Substrates of Cytochrome P450 2C19 (AID 899; active means well fitted curve in the direction sought with a large enough effect; an effect the other way counts as inactive or inconclusive; further: potency means the concentration at half of the fitted maximal effect; nearly all actives have a fitted effect of over 60% in size). Particulars: recombinant CYP2C19, luciferin-H EGE luminescence; series mostly up to 57.1 µM. An outline of the steps:
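5 nM human CYP2C19 with 10uM Luciferin-H EGE (at KM) in 50mM KPO4, compound preincubated 10 min at 37C, then NADPH regeneration for 60 min at 37C. Luciferin read by luminescence after detection reagent; normalized to 57uM ketoconazole as full inhibition.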

Assay [14] addresses Cytochrome P450 1A2 (Homo sapiens) (UniProt P05177). In words: p450-cyp1a2 (AID 410; calls by dose curve;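 further: -100% = full effect of reference inhibitor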). Particulars: recombinant CYP1A2, luciferin-ME demethylation, luminescence; series mostly up to 57 µM. An outline of the steps: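 20nM CYP1A2, 100uM Luciferin-ME (=Km), 100mM KPO4; cpd 10 min RT; +NADPH regen, 60 min RT; stop/detect 20 min; luminescence. Normalized to furafylline 57 uM = full inhibition.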

The target in assay [15] is Cytochrome P450 2C9 (Homo sapiens) (UniProt P11712). In words: qHTS Assay for Inhibitors and Substrates of Cytochrome P450 2C9 (AID 883; active means well fitted curve in the direction sought with a large enough effect; an effect the other way counts as inactive or inconclusive; further: potency means the concentration at half of the fitted maximal effect; nearly all actives have a fitted effect of over 60% in size). The following applies: recombinant CYP2C9, luciferin-H luminescence, 60 min; series mostly up to 57.1 µM. Put shortly:
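Human CYP2C9 (10nM) with Luciferin-H at 100uM (its KM) in 25mM KPO4; compound preincubated 10 min at 37C, then NADPH regeneration for 60 min at 37C. Luciferin read by luminescence after detection reagent; normalized to 57uM sulphaphenazole as full inhibition.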

Where [16] appears, read: measured here: cell count channel max response.
Setting [17] is: measured here: lipid channel max response.

Chain of Lysosomal acid glucosylceramidase (Homo sapiens) (P04062 whole entry, looked up): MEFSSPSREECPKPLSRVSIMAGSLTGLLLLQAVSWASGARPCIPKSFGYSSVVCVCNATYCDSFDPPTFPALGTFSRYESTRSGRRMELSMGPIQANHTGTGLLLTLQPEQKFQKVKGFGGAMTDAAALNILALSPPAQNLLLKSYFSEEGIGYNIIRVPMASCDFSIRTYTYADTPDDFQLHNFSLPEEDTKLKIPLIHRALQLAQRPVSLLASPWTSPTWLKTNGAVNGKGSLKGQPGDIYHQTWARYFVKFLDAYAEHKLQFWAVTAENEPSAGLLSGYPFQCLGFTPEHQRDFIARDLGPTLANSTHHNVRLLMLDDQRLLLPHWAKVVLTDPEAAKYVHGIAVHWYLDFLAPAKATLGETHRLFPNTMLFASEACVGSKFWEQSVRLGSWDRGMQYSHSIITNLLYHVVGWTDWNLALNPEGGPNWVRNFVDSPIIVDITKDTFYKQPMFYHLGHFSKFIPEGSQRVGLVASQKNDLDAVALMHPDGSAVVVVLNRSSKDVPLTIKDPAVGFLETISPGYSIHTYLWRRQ
Chain of Cytochrome P450 3A4 (Homo sapiens) (P08684 whole entry, looked up): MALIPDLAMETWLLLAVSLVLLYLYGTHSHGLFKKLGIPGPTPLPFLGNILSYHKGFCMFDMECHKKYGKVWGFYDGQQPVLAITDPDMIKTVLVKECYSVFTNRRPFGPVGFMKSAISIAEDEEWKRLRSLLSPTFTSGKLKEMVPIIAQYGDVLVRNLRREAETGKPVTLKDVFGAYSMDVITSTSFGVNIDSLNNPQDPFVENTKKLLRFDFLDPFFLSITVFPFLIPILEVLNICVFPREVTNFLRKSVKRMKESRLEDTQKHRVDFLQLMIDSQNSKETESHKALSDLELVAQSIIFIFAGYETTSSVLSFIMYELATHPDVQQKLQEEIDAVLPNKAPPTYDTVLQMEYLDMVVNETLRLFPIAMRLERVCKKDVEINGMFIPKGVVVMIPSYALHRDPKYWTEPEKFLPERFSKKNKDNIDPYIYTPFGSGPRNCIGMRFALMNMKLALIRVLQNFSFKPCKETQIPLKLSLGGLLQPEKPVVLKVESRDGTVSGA
Chain of 3',5'-cyclic-AMP phosphodiesterase 4B (Homo sapiens) (Q07343 whole entry, looked up): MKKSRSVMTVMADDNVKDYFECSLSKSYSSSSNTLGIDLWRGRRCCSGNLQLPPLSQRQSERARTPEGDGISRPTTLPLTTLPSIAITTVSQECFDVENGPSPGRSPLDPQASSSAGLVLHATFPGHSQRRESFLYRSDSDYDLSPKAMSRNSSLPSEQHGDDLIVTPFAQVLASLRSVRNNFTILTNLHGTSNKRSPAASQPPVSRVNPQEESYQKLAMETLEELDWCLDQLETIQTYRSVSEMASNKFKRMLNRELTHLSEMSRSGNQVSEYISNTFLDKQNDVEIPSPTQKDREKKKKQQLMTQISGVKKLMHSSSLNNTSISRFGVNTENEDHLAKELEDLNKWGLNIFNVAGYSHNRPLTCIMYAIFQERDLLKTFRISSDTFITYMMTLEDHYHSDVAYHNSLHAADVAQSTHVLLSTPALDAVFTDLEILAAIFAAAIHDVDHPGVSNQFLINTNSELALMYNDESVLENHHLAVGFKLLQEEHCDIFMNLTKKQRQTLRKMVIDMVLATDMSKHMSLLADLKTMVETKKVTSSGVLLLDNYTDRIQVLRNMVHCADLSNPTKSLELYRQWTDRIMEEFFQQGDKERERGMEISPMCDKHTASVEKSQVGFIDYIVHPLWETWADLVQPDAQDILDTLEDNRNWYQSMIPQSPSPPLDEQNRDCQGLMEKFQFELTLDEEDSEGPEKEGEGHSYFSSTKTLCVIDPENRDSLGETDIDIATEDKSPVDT
Chain of Glucocorticoid receptor (Homo sapiens) (P04150 whole entry, looked up, the tested form may be a part): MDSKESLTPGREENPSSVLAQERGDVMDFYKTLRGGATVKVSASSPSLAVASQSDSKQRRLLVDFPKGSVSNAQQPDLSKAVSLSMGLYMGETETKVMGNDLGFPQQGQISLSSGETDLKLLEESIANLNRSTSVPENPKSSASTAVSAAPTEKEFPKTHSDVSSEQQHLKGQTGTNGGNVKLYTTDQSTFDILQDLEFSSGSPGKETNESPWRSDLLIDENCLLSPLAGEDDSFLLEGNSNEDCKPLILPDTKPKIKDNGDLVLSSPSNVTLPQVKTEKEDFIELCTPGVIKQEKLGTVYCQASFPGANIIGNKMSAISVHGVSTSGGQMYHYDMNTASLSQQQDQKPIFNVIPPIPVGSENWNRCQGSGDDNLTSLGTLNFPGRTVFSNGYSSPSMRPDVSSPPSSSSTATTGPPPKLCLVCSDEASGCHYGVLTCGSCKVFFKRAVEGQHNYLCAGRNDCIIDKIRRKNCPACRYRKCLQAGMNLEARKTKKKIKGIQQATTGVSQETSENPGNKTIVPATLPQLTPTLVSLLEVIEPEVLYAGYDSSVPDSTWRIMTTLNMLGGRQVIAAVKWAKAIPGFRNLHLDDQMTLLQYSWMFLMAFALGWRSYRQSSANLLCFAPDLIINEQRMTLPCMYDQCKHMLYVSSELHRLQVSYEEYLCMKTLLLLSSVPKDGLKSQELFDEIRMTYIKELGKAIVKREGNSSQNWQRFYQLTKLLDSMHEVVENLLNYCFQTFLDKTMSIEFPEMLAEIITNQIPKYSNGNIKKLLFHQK
Chain of Cytochrome P450 1A2 (Homo sapiens) (P05177 whole entry, looked up): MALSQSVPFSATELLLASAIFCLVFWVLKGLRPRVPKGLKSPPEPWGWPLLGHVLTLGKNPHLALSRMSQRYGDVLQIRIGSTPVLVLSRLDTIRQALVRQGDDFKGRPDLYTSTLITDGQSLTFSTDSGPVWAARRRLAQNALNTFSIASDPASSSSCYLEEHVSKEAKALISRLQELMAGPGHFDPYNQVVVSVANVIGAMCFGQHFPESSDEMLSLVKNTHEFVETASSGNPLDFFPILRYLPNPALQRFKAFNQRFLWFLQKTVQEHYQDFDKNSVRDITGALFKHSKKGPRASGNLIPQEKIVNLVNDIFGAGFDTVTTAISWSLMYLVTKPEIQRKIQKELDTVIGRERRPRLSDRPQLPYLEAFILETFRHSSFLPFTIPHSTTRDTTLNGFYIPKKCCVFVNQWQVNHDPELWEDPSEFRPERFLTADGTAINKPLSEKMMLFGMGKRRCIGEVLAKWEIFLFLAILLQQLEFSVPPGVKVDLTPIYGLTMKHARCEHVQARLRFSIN
Chain of Cytochrome P450 2C19 (Homo sapiens) (P33261 whole entry, looked up): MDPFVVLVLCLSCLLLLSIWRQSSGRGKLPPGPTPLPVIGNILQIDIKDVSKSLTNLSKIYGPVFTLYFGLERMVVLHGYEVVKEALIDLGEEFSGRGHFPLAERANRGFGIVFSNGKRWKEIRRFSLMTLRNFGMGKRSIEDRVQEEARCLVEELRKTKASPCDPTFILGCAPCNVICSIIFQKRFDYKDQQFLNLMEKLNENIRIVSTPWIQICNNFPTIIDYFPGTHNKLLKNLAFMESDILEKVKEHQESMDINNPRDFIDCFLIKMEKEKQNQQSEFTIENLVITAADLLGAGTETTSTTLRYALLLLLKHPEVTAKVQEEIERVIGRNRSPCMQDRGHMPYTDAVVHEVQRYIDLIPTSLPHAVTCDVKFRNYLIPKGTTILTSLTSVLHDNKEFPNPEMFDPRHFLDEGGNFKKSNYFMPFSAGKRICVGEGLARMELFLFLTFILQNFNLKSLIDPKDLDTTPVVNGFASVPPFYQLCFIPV
Chain of Ubiquitin carboxyl-terminal hydrolase 1 (Homo sapiens) (O94782 whole entry, looked up): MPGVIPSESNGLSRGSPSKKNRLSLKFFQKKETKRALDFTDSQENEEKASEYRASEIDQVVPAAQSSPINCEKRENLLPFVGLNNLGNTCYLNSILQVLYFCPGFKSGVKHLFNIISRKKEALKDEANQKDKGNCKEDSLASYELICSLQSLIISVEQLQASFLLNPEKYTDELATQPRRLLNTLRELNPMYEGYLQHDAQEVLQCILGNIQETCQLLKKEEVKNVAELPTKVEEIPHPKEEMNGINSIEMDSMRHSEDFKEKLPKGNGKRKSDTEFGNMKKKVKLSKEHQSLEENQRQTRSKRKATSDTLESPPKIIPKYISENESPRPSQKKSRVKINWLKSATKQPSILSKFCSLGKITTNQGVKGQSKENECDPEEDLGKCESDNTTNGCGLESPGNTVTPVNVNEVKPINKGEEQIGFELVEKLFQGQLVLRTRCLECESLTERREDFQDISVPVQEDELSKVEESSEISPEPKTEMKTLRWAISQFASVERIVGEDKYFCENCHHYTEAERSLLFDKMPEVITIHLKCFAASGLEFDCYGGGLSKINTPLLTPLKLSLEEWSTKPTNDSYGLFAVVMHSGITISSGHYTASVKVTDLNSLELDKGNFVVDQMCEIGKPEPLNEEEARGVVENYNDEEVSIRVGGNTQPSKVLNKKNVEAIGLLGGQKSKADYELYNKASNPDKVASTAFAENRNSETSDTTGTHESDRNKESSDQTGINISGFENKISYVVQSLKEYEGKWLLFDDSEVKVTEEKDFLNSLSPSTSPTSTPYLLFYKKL
Chain of Cytochrome P450 2C9 (Homo sapiens) (P11712 whole entry, looked up): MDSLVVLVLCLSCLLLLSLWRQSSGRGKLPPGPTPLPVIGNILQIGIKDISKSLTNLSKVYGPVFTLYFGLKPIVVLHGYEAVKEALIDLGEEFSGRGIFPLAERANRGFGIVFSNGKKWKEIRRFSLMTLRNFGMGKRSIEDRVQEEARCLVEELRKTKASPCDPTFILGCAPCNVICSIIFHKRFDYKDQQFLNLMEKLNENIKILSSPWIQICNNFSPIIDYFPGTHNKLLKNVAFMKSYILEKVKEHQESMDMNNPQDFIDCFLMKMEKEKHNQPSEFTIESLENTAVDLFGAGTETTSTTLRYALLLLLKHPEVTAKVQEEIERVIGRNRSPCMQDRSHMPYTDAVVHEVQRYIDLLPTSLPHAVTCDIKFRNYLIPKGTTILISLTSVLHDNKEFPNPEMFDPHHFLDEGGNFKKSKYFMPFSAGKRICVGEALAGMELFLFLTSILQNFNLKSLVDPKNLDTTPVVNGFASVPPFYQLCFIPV

Take `O=C(c1ccco1)N1CCC[C@@]2(CCN(Cc3nccs3)C2)C1`: the Potency in assay [1] is > 11.4 µM (inactive); in assay [5], > 46 µM (inactive). The activity change, negative = inhibition in [2] was 1.19% (inactive); in assay [3] it was -14% (inactive); in assay [9] it was 4.23% (inactive). Further, the activity, negative = inhibition in assay [4] is -3.91% (inactive). The molecule was classed as inactive in assay [6]. Further, the Potency entry in assay [7], in assay [8] and in [10] was “inactive” throughout. For the same molecule, the max response in assay [9] (setting [16]) amounted to 5.76%; in assay [9] (setting [17]), 12.9%.

In the case of `N#Cc1ccccc1-c1nc(NCCN2CCOCC2)c2ccccc2n1`, the Potency in assay [1] was > 11.4 µM (inactive); in assay [11], > 46 µM (inactive); in [5], > 46 µM (inactive). The figures for the activity change, negative = inhibition in assay [2], in assay [3] and in assay [9] were 1.04% (inactive), -3.19% (inactive) and 4.61% (inactive), respectively. Also, the activity, negative = inhibition in [4] was 2.02% (inactive). Besides, the molecule was classed as inactive in assay [6]. In addition, the Potency entry in assay [7], in [12] and in [10] was “inactive” in each case. The max response in assay [9] (setting [16]) came to 14.8%; in assay [9] (setting [17]) it was 18.6%.

As to `CS(=O)(=O)N1CCC[C@@]2(CCN(c3ccccc3)C2)C1`, the Potency in assay [1] was > 11.4 µM (inactive); in assay [5] it was > 46 µM (inactive); in assay [13], 3.16 µM (active). For the same molecule, the activity change, negative = inhibition is -11.3% (inactive) in [2], -3.01% (inactive) in assay [3] and -16.2% (inactive) in assay [9]. Moreover, the activity, negative = inhibition in assay [4] was -2.15% (inactive). Besides, the result in assay [6] was inactive. In addition, the Potency result in assay [7], in [8] and in assay [10] was “inactive” each time. The max response was 2% in [9] (setting [16]) and -14% in [9] (setting [17]).

`O=C(c1csnn1)N1CCC2(CC1)CN(c1ccncc1)C2`: the figures for the Potency in assay [1], in assay [5] and in assay [15] were > 11.4 µM (inactive), > 46 µM (inactive) and 2.51 µM (active), respectively. Further, the values for the activity change, negative = inhibition in [2] and in assay [9] were -12.4% (inactive) and 0.619% (inactive), respectively. Also, the Potency entry in assay [14], in assay [7] and in [10] was “inactive” in each case. Besides, the activity, negative = inhibition in assay [4] is -7.18% (inactive). Besides, the molecule was classed as inactive in [6]. Also, the max response stood at 4.32% in assay [9] (setting [16]) and 5.47% in assay [9] (setting [17]).

Regarding `CS(=O)(=O)N1CCC[C@@]2(CCN(C(=O)Nc3cccc(F)c3)C2)C1`, the values for the Potency in assay [1] and in assay [5] were > 11.4 µM (inactive) and > 46 µM (inactive), respectively. The activity change, negative = inhibition was -7.6% (inactive) in [2] and 1.83% (inactive) in assay [9]. For the same molecule, the Potency entry in assay [14], in [7], in assay [8] and in assay [10] was “inactive” throughout. In assay [4], the activity, negative = inhibition is -3.89% (inactive). The call in assay [6] was inactive. Besides, the values for the max response in assay [9] (setting [16]) and in assay [9] (setting [17]) were 1.7% and 6.37%, respectively.
